About 8,800 targets were measured; listed, in parts, are those with a hit and a random draw of the rest. About 0.5% of all pairs of compound and target were hits.
Columns and labels:
Test in all cases: log2 fold change, soluble protein after heating vs DMSO (PISA); higher = thermal stabilisation; K562 lysate, 10 uM; active = over 0.2 and 3.5 SD of the protein, either way, in both replicates (recomputed)
vemurafenib = compound: CCCS(=O)(=O)Nc1ccc(F)c(C(=O)c2c[nH]c3ncc(-c4ccc(Cl)cc4)cc23)c1F [vemurafenib]
In short: (§1)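 Log-two fold change in thermal stability relative to solvent controls is reported from duplicates. For each sample, crude K562 extract from dounce-homogenised pellets in PBS pH 7.4 with 1 mM MgCl2, at 1 mg/mL protein, was treated with 10 μM compound for 30 min. Aliquots heated for 3 min across 48°C-58°C were pooled, brought to 0.5% NP-40 at 4°C and cleared at 21,000xg for 90 min. The supernatant was quantified by TMTpro 16plex LC-MS/MS with channel sums equalised.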

[1] = compound: CCCS(=O)(=O)Nc1ccc(F)c(C(=O)c2c[nH]c3ncc(Cl)cc23)c1F
In short: as §1

barasertib = compound: CCN(CCCOc1ccc2c(Nc3cc(CC(=O)Nc4cccc(F)c4)[nH]n3)ncnc2c1)CCOP(=O)(O)O [barasertib]
In short: as §1

[2] = compound: CC[C@@H]1C(=O)N(C)c2cnc(Nc3ccc(C(=O)NC4CCN(C)CC4)cc3OC)nc2N1C1CCCC1
In short: as §1

volasertib = compound: CC[C@@H]1C(=O)N(C)c2cnc(Nc3ccc(C(=O)N[C@H]4CC[C@H](N5CCN(CC6CC6)CC5)CC4)cc3OC)nc2N1C(C)C [volasertib]
In short: as §1

[3] = compound: CCn1c(C(=O)N(C2CC2)C2CC2)cc2c3c(ncn3C)c(Nc3cc(C)n(C)n3)nc21
In short: as §1

[4] = compound: CCn1cc(-c2ccnc3[nH]c(-c4cccc(CN(C)C)c4)cc23)c(-c2ccc(NC(=O)N(C)C)cc2)n1
In short: as §1

[5] = compound: CN1CCC(CNc2ccc3ncc(-c4cccc(OC(F)(F)F)c4)n3n2)CC1
In short: as §1

saracatinib = compound: CN1CCN(CCOc2cc(OC3CCOCC3)c3c(Nc4c(Cl)ccc5c4OCO5)ncnc3c2)CC1 [saracatinib]
In short: as §1

sotrastaurin = compound: CN1CCN(c2nc(C3=C(c4c[nH]c5ccccc45)C(=O)NC3=O)c3ccccc3n2)CC1 [sotrastaurin]
In short: as §1

alvocidib = compound: CN1CC[C@H](c2c(O)cc(O)c3c(=O)cc(-c4ccccc4Cl)oc23)[C@H](O)C1 [alvocidib]
In short: as §1

Tubastatin A = compound: CN1CCc2c(c3ccccc3n2Cc2ccc(C(=O)NO)cc2)C1 [Tubastatin A]
In short: as §1

[6] = compound: CNC(=O)C1=CC=CC=C1NC2=NC(=NC=C2Cl)NC3=C(C=C(C=C3)N4CCOCC4)OC
In short: as §1

defactinib = compound: CNC(=O)c1ccc(Nc2ncc(C(F)(F)F)c(NCc3nccnc3N(C)S(C)(=O)=O)n2)cc1 [defactinib]
In short: as §1

[7] = compound: CNc1nc(-c2ccc3c(N)n[nH]c3c2)cc(N2C[C@@H](C(=O)NC3CCCCC3)CC[C@H]2C)n1
In short: as §1

encorafenib = compound: COC(=O)N[C@@H](C)CNc1nccc(-c2cn(C(C)C)nc2-c2cc(Cl)cc(NS(C)(=O)=O)c2F)n1 [encorafenib]
In short: as §1

[8] = compound: COC(=O)[C@H](CCSC)NC(=O)C1=C(C=C(C=C1)NC[C@H](CS)N)C2=CC=CC=C2
In short: as §1

alisertib = compound: COc1cc(Nc2ncc3c(n2)-c2ccc(Cl)cc2C(c2c(F)cccc2OC)=NC3)ccc1C(=O)O [alisertib]
In short: as §1

[9] = compound: COc1cc2nc(-c3cc(F)ccc3O)nc(N[C@@H]3CNC[C@H]3C(C)(C)O)c2cc1OC
In short: as §1

gefitinib = compound: COc1cc2ncnc(Nc3ccc(F)c(Cl)c3)c2cc1OCCCN1CCOCC1 [gefitinib]
In short: as §1

Measured: log2 fold change

CMPK2 (UniProt Q5EBM0)
inactive: vemurafenib 0.026 | [1] 0.048 | barasertib 0.155 | [2] 0.018 | volasertib 0.015 | [3] -0.03 | [4] -0.001 | [5] 0.007 | saracatinib 0.006 | sotrastaurin -0.019 | alvocidib -0.046 | Tubastatin A 0.005 | [6] 0.018 | defactinib 0.027 | [7] -0.006 | encorafenib 0.01 | [8] 0.028 | alisertib -0.026 | [9] 0.018 | gefitinib -0.022

CXorf38 (UniProt Q8TB03)
inactive: vemurafenib 0.017 | [1] -0.015 | barasertib -0.024 | [2] 0.038 | volasertib 0.013 | [3] -0.027 | [4] -0.059 | [5] 0.04 | saracatinib 0.105 | sotrastaurin 0.018 | alvocidib 0 | Tubastatin A 0.039 | [6] 0.04 | defactinib -0.012 | [7] -0.016 | encorafenib 0.02 | [8] -0.012 | alisertib -0.021 | [9] -0.058 | gefitinib -0.056

DGCR8 (UniProt Q8WYQ5)
Chain of UniProt Q8WYQ5 (Q8WYQ5 whole entry, looked up): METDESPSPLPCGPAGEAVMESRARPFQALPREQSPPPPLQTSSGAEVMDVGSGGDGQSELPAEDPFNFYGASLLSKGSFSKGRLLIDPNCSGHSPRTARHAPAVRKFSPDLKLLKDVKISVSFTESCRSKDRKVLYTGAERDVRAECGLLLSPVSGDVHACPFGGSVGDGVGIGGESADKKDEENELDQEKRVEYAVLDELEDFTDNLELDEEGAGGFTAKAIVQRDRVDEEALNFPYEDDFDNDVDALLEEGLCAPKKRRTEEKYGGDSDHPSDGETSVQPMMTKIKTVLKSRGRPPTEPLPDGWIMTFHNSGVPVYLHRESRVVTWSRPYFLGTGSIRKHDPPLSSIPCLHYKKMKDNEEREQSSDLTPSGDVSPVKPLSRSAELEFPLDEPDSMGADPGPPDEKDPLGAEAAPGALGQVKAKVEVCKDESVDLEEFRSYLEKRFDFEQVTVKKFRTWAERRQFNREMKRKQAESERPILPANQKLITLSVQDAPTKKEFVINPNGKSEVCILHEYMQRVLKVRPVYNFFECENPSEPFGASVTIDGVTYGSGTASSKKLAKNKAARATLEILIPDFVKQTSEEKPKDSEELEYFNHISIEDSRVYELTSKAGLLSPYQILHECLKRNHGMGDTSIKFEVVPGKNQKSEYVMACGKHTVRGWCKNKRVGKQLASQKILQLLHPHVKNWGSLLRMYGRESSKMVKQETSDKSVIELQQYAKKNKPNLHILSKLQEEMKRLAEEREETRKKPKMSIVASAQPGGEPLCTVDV
inactive: vemurafenib -0.022 | [1] 0.031 | barasertib 0.062 | [2] -0.046 | volasertib -0.021 | [3] 0.015 | [4] -0.052 | [5] 0.066 | saracatinib 0.042 | sotrastaurin 0.04 | alvocidib 0.009 | Tubastatin A -0.115 | [6] -0.009 | defactinib -0.046 | [7] 0.042 | encorafenib 0.018 | [8] 0.081 | alisertib 0.022 | [9] 0.027 | gefitinib -0.034

DIAPH3 (UniProt Q9NSV4)
inactive: vemurafenib 0.041 | [1] 0.028 | barasertib 0.057 | [2] -0.023 | volasertib -0.099 | [3] 0.058 | [4] -0.098 | [5] -0.092 | saracatinib 0.053 | sotrastaurin 0.064 | alvocidib 0.041 | Tubastatin A -0.195 | [6] 0.004 | defactinib -0.024 | [7] -0.027 | encorafenib 0.118 | [8] 0.085 | alisertib 0.056 | [9] -0.015 | gefitinib 0.06

CSNK2B (UniProt P67870)
active: [6] 0.324
inactive: vemurafenib -0.042 | [1] 0.03 | barasertib -0.032 | [2] -0.007 | volasertib -0.038 | [3] 0.015 | [4] 0.01 | [5] 0.124 | saracatinib -0.066 | sotrastaurin -0.029 | alvocidib -0.005 | Tubastatin A -0.012 | defactinib 0.025 | [7] 0.053 | encorafenib -0.026 | [8] -0.006 | alisertib -0.054 | [9] 0.052 | gefitinib -0.022

CORO1A (UniProt P31146)
inactive: vemurafenib -0.021 | [1] -0.001 | barasertib 0.013 | [2] 0.025 | volasertib -0.035 | [3] 0.11 | [4] -0.113 | [5] 0.021 | saracatinib -0.169 | sotrastaurin -0.007 | alvocidib 0 | Tubastatin A -0.02 | [6] 0.013 | defactinib -0.034 | [7] 0.037 | encorafenib -0.051 | [8] 0.144 | alisertib -0.018 | [9] -0.021 | gefitinib -0.037

COG6 (UniProt Q9Y2V7)
Chain of UniProt Q9Y2V7 (Q9Y2V7 whole entry, looked up): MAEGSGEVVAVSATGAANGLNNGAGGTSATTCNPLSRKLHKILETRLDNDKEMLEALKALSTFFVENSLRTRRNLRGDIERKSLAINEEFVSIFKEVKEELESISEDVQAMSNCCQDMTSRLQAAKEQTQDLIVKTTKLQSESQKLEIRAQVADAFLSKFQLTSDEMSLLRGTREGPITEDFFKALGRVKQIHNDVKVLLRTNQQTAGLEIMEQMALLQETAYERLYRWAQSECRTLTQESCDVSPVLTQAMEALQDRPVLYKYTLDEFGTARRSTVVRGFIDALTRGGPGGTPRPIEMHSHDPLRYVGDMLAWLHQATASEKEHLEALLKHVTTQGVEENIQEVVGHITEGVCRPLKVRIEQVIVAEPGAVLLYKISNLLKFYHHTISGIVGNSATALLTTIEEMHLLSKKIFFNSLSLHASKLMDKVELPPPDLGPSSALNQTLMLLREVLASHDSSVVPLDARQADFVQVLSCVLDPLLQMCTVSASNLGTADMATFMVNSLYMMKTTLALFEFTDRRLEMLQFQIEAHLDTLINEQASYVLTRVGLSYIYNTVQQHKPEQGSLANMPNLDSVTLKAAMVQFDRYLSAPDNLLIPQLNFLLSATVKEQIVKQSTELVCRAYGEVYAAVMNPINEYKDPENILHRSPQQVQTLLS
inactive: vemurafenib 0.062 | [1] 0.013 | barasertib 0.072 | [2] -0.004 | volasertib -0.046 | [3] 0.015 | [4] -0.116 | [5] 0.017 | saracatinib 0.073 | sotrastaurin -0.017 | alvocidib 0.026 | Tubastatin A -0.062 | [6] 0.059 | defactinib -0.028 | [7] 0.059 | encorafenib -0.026 | [8] 0.034 | alisertib 0.016 | [9] -0.017 | gefitinib 0.006

COMT (UniProt P21964)
Chain of UniProt P21964 (P21964 whole entry, looked up): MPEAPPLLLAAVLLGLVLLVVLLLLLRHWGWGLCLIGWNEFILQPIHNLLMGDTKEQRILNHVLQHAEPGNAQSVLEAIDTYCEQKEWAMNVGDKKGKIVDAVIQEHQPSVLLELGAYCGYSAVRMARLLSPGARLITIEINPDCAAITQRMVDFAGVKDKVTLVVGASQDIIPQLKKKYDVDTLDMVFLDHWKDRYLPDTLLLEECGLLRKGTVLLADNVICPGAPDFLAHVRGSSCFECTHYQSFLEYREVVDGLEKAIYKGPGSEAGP
inactive: vemurafenib -0.052 | [1] 0.012 | barasertib 0.024 | [2] -0.101 | volasertib -0.056 | [3] 0.039 | [4] 0.026 | [5] 0.005 | saracatinib 0.008 | sotrastaurin 0.036 | alvocidib 0.012 | Tubastatin A -0.162 | [6] -0.016 | defactinib 0.016 | [7] -0.013 | encorafenib 0.028 | [8] 0.059 | alisertib 0.022 | [9] 0.025 | gefitinib 0.013

CLUH (UniProt O75153)
inactive: vemurafenib -0.03 | [1] 0.014 | barasertib 0.024 | [2] 0.012 | volasertib -0.02 | [3] -0.009 | [4] -0.024 | [5] 0.117 | saracatinib 0.011 | sotrastaurin 0.01 | alvocidib -0.022 | Tubastatin A -0.076 | [6] -0.076 | defactinib 0.002 | [7] -0.029 | encorafenib 0.007 | [8] 0.058 | alisertib -0.014 | [9] -0.014 | gefitinib 0.017

DHRS1 (UniProt Q96LJ7)
Chain of UniProt Q96LJ7 (Q96LJ7 whole entry, looked up): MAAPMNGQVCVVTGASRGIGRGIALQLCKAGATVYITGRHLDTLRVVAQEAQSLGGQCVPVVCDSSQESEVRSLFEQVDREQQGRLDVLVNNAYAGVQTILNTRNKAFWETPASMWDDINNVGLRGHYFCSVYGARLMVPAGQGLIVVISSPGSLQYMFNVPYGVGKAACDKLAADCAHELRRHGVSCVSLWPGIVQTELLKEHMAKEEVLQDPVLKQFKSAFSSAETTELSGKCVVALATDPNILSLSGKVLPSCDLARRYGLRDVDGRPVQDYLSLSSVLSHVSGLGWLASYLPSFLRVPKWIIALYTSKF
inactive: vemurafenib 0.436 | [1] 0.187 | barasertib 0.053 | [2] -0.045 | volasertib 0.012 | [3] -0.029 | [4] -0.042 | [5] -0.05 | saracatinib 0.001 | sotrastaurin 0.026 | alvocidib -0.057 | Tubastatin A 0.02 | [6] 0.188 | defactinib -0.238 | [7] -0.012 | encorafenib 0.164 | [8] -0.102 | alisertib 0.059 | [9] 0.028 | gefitinib -0.075

COG2 (UniProt Q14746)
Chain of UniProt Q14746 (Q14746 whole entry, looked up): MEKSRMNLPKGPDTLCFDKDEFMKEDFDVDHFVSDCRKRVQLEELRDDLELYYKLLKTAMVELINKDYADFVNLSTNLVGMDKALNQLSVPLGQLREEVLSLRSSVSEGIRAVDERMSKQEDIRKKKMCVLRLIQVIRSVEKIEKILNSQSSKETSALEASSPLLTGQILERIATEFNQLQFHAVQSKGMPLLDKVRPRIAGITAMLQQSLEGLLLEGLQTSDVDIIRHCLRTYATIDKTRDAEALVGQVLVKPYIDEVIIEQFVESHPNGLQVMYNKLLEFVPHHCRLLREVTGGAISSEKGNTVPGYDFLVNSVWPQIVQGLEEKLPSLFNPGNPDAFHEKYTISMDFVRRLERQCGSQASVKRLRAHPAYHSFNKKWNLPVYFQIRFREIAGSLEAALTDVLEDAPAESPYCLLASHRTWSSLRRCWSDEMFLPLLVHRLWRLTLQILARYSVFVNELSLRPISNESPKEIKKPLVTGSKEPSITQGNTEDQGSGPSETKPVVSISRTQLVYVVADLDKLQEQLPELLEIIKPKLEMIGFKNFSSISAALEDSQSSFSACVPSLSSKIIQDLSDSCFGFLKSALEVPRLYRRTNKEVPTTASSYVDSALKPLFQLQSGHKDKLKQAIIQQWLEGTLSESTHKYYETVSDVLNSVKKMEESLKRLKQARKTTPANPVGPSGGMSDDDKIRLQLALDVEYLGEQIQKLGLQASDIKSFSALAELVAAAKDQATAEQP
inactive: vemurafenib 0.023 | [1] 0.012 | barasertib 0.077 | [2] -0.052 | volasertib -0.088 | [3] 0.106 | [4] 0.032 | [5] -0.093 | saracatinib 0.002 | sotrastaurin 0.037 | alvocidib -0.032 | Tubastatin A -0.114 | [6] -0.009 | defactinib 0.05 | [7] 0.028 | encorafenib -0.009 | [8] 0.052 | alisertib 0.021 | [9] -0.022 | gefitinib -0.039

CLIP1 isoform 1 (UniProt P30622)
inactive: vemurafenib -0.011 | [1] 0.016 | barasertib -0.011 | [2] 0.034 | volasertib 0.034 | [3] -0.03 | [4] -0.055 | [5] 0.02 | saracatinib 0.021 | sotrastaurin 0.008 | alvocidib -0.005 | Tubastatin A 0.038 | [6] 0.014 | defactinib -0.006 | [7] -0.008 | encorafenib 0.003 | [8] -0.03 | alisertib -0.016 | [9] 0.014 | gefitinib 0.001

CSNK1E (UniProt P49674)
Chain of UniProt P49674 (P49674 whole entry, looked up): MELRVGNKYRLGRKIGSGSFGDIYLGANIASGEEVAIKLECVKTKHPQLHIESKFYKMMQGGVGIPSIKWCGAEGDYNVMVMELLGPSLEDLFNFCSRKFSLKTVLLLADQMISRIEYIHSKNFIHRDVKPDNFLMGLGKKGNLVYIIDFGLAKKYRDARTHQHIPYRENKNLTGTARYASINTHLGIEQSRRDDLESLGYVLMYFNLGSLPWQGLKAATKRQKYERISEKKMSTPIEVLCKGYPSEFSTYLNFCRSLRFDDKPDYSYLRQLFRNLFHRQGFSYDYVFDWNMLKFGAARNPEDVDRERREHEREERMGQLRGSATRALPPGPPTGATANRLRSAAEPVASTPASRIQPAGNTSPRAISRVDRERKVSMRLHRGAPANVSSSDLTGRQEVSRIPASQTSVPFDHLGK
inactive: vemurafenib -0.013 | [1] -0.038 | barasertib 0.029 | [2] 0.135 | volasertib -0.01 | [3] 0.11 | [4] -0.013 | [5] 0.237 | saracatinib 0.069 | sotrastaurin 0.061 | alvocidib 0.021 | Tubastatin A -0.159 | [6] 0.129 | defactinib -0.017 | [7] 0.093 | encorafenib -0.032 | [8] 0.028 | alisertib -0.034 | [9] 0.048 | gefitinib 0.012

DDX54 isoform 2 (UniProt Q8TDD1)
Chain of UniProt Q8TDD1 (Q8TDD1 whole entry, looked up): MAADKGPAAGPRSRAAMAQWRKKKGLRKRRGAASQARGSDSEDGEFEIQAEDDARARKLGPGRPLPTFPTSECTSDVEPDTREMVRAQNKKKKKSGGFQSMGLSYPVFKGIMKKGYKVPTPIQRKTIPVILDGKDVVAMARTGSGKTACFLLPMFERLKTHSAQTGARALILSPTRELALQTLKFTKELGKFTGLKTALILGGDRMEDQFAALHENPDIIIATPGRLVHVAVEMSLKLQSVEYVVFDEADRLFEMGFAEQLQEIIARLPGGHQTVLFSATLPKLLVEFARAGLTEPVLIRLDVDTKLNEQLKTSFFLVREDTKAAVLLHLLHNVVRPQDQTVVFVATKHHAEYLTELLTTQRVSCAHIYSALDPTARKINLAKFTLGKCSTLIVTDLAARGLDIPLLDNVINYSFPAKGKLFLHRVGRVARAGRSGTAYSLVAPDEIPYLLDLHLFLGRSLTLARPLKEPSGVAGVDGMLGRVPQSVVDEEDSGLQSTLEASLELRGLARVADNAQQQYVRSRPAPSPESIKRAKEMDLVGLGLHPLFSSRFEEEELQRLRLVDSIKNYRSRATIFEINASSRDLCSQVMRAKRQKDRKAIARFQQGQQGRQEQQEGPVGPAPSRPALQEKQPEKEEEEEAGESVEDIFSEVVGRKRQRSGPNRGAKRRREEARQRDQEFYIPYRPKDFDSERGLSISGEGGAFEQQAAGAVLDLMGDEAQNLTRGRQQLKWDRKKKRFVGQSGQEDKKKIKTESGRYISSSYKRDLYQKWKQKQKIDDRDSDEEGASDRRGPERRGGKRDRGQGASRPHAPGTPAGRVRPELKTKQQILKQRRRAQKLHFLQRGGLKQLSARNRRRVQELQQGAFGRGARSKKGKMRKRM
active: barasertib -0.319
inactive: vemurafenib -0.041 | [1] 0.017 | [2] -0.069 | volasertib -0.045 | [3] 0.053 | [4] -0.056 | [5] 0 | saracatinib -0.015 | sotrastaurin 0.045 | alvocidib -0.037 | Tubastatin A -0.047 | [6] 0.017 | defactinib -0.05 | [7] -0.03 | encorafenib 0.084 | [8] 0.025 | alisertib 0.023 | [9] 0.006 | gefitinib -0.089

CNOT4 isoform 6 (UniProt O95628)
Chain of UniProt O95628 (O95628 whole entry, looked up): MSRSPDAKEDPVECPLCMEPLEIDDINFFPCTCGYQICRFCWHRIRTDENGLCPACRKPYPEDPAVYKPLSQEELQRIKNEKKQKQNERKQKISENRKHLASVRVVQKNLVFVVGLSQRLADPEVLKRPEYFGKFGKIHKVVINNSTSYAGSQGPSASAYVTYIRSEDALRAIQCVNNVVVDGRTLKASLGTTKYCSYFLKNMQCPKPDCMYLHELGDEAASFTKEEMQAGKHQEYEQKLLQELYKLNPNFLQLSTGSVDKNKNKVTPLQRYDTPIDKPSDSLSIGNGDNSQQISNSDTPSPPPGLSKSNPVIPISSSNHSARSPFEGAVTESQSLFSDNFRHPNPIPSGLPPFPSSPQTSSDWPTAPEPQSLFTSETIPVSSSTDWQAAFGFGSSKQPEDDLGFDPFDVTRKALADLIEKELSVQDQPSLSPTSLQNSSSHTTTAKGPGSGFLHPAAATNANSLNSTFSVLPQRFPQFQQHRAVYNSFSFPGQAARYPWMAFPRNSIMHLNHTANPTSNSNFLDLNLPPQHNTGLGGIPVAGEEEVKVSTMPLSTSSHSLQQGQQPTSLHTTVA
inactive: vemurafenib -0.052 | [1] 0.008 | barasertib -0.014 | [2] 0.057 | volasertib 0.009 | [3] 0.108 | [4] -0.053 | [5] 0 | saracatinib 0.057 | sotrastaurin -0.005 | alvocidib 0.015 | Tubastatin A -0.011 | [6] -0.009 | defactinib 0.001 | [7] -0.069 | encorafenib 0.076 | [8] -0.051 | alisertib -0.003 | [9] -0.041 | gefitinib -0.007

DCUN1D4 isoform 3 (UniProt Q92564)
Chain of UniProt Q92564 (Q92564 whole entry, looked up): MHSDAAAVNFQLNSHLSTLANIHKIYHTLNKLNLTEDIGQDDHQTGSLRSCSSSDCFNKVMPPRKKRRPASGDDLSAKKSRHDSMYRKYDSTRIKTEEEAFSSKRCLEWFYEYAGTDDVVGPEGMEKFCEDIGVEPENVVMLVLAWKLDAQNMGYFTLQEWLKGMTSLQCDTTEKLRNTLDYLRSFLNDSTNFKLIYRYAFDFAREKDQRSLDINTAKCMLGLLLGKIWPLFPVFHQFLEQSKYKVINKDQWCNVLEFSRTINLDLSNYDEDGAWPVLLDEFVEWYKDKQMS
active: [2] -0.321
inactive: vemurafenib 0.066 | [1] 0.075 | barasertib -0.027 | volasertib 0.049 | [3] -0.02 | [4] -0.036 | [5] 0.02 | saracatinib 0.005 | sotrastaurin 0.028 | alvocidib -0.276 | Tubastatin A 0.081 | [6] 0.003 | defactinib 0.014 | [7] 0.035 | encorafenib 0.034 | [8] 0.131 | alisertib 0.055 | [9] -0.043 | gefitinib -0.049
